Screen size: about 69,000 compounds; about 8,600 (12%) showed an effect of 50% or more. For the sample, strong results were picked, then their nearest neighbours and some compounds at random.
These compounds were tested on Plasmodium berghei (assay: Screen against P. berghei liver stage (PbLuc), transformed with Luciferase, at 10uM). Settings: tested at 10 uM.
Format: functional, HepG2

Going from `Cc1nn(S(=O)(=O)c2ccc(Cl)cc2)c(C)c1C` to `Cc1c(F)cccc1S(=O)(=O)NCC(C)(C)CC(C)O` (centres undefined), the INHIBITION falls from 9.52% to -11.9%.

Going from `COc1cc(N2CCC3(CCN(C(=O)c4cccnc4)CC3)C2)ncn1` to `N#Cc1cccc(N2CC3(CCN(C(=O)c4cccnc4)C3)CC2=O)c1` (centres undefined), the INHIBITION rises from -3.77% to 19.9%.

Going from `COc1ncccc1C(=O)N1CC[C@H]2C[C@H](c3nnc(C)[nH]3)O[C@@H]2C1` to `C[C@H]1C[C@@H]2CCN(C(=O)c3cnccn3)C[C@H]2O1`, the INHIBITION falls from 15.4% to 7.31%.

First: CC(C)N(C)Cc1nnc2n1CCN(S(=O)(=O)C1CC1)CC2
Second: CC(C)(C)c1cn(C2CCN(C3CCSC3)CC2)nn1 (centres undefined)
The INHIBITION of the first is lower: 29% for the first, 70.9% for the second.

Going from `COCc1nc(N(C)C)ncc1C(=O)OC` to `COCc1nc(N(C)C)ncc1C(=O)NC(C)C`, the INHIBITION falls from 66.5% to -1.58%.

Going from `CCCNC(=O)c1cnc(N(C)C)nc1COC` to `Cc1ccccc1C(=O)NCC(=O)NCc1ccccn1`, the INHIBITION rises from -10.3% to 46.3%.

Compared with `Cc1cnn(CC2CCCCN2C(=O)c2ccccc2-n2cccn2)c1` (centres undefined), `CCNC(=O)[C@@H]1CCCN1[C@@H](C(=O)NC)c1ccccc1` is lower in INHIBITION: 38.8% for the first, -1.12% for the second.

Going from `CCc1ccc(NS(=O)(=O)c2cc3c(c(C(=O)O)c2)OCCO3)cc1` to `Cc1ccc(C(=O)N(C)Cc2csc(Br)c2)c(=O)[nH]1`, the INHIBITION rises from 9.14% to 21.8%.

First: OC1(c2cn(C3CCN(C4CCSC4)CC3)nn2)CCCC1 (centres undefined)
Second: CC(C)(N)c1cn(C2CCN(C3CCSCC3)CC2)nn1
The INHIBITION of the first is lower: -23% for the first, -7.77% for the second.

Compared with `CC(C)(C)c1cn(C2CCN(C(=O)c3cnccn3)CC2)nn1`, `CC(C)(C)c1cn(C2CCN(C(=O)c3cncnc3)CC2)nn1` is lower in INHIBITION: 61.1% for the first, 54.4% for the second.

Compared with `CCC(=O)N1CCC(n2cc(C(C)(C)O)nn2)CC1`, `CC(C)(O)c1cn(C2CCN(C(=O)CCc3ccncc3)CC2)nn1` is lower in INHIBITION: 42.1% for the first, 23.9% for the second.

First: CC(C)n1cc(C(=O)N2CCC(n3cc(C(C)(C)C)nn3)CC2)cn1
Second: Cc1cccc(S(=O)(=O)NCC(C)(C)CC(C)O)c1C#N (centres undefined)
The INHIBITION of the first is higher: 29.8% for the first, 18.8% for the second.

Going from `CCCc1cc(C(=O)N[C@H](C)[C@@H](O)c2ccc(O)cc2)n(C)n1` to `CC(O)CC(C)(C)CNS(=O)(=O)c1cccc(Cl)c1C#N` (centres undefined), the INHIBITION rises from 20.3% to 53.5%.

Going from `CC[C@@H]1N(Cc2ccc(F)cc2)CCC[C@]12CCC(=O)N2CCOC` to `COc1cccc2c3c(c(=O)[nH]c12)CCO3`, the INHIBITION rises from -69.5% to 20.9%.

For `Cc1cc2n(n1)CC(CNCc1cc(C)on1)CN2` (centres undefined), the INHIBITION was 26.8%.

— ChEMBL document CHEMBL4513216, “Probing the Open Global Health Chemical Diversity Library for Multistage-Active Starting Points for Next-Generation Antimalarials” (ACS Infect Dis, 2020)
